MBD2 DNA inh – MBD2-methylated oligo binding inhibition; TR-FRET, MBD2 binding to methylated oligonucleotide; inhibition, % at 4.4 µM; Q9UBB5; 0.31% of 370,000 active; in the data active = inhibition above about 13%
UHRF1 MBD2 ctr – blocks human UHRF1 binding to methylated DNA; Q96T88; UHRF1 binding to methylated oligo, TR-FRET; inhibition, % at 4.4 µM; 0.75% of 370,000 active; AID 687016; in the data active = inhibition above about 21%;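 also: UHRF1 SRA domain binding a hemimethylated CpG hairpin DNA probe; 0% = median of test compound wells and 100% = reference inhibitor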
Neddyl block – blocks human cullin neddylation; calls only at 25 µM; TR-FRET cullin neddylation, biochemical; 0.58% of 360,000 active; P61081+Q13564; in the data active = inhibition above about 36%
UBC13 inh – inhibitors of human UBC13 polyubiquitin chain formation. P61088. TR-FRET. inhibition, % at 20 µM. 0.47% of 330,000 active. AID 485273; in the data active = inhibition above about 45%, passing the limit was not always enough
Target sequence (P61088 whole entry, looked up): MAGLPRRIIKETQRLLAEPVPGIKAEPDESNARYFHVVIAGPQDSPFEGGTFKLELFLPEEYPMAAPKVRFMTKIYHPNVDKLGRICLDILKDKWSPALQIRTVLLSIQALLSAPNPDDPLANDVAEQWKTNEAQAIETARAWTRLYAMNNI
Casp3 counter – caspase-3 inhibition (UBC13 counter-screen) | shares compounds with UBC13 inh | Recombinant caspase-3, Caspase-Glo 3/7 luminescence, 60 min | inhibition, % at 20 µM | 4% of 1,400 active;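 active = mean inhibition across replicates above about 26%, limit read from the data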;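 also: plate controls were DMSO with caspase-3 for no effect and DMSO wells lacking enzyme for full effect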
Target sequence (P42574 whole entry, looked up): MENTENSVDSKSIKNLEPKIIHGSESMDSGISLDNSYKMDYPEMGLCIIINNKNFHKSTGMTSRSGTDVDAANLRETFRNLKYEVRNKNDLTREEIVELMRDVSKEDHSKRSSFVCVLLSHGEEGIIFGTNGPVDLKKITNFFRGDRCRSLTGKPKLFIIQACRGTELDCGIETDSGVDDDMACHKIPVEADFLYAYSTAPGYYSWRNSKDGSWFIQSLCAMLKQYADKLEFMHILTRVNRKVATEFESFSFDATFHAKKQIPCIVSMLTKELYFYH
UBC13 conf – confirmation of human UBC13 polyubiquitin inhibitors; shares compounds with UBC13 inh; 68% of 1,400 active; UBC13 polyubiquitination, TR-FRET, biochemical; inhibition, % at 10 µM; in the data active = inhibition above about 45%
* marks the source's active call; other numbers are inactive results. Hits are enriched below; roughly 1.8% of the tested compounds scored in any of these assays.

How did CCn1c(CS(=O)Cc2ccc(Cl)cc2Cl)nnc1SCc1c(Cl)cccc1Cl (centres undefined) do in these assays?
Neddyl block: inactive; UBC13 inh: 24

How did CCOC(=O)C1(C)CCCN1C(=O)c1ccc(OC)c(OC)c1 (centres undefined) do in these assays?
MBD2 DNA inh: 3; UHRF1 MBD2 ctr: -1; Neddyl block: inactive

What do the screens show for `COc1ccccc1NC(=O)c1cc(S(=O)(=O)N2CCC3(CC2)OCCO3)ccc1F`?
Neddyl block: inactive; UBC13 inh: 56*; Casp3 counter: -4; UBC13 conf: 40

How did COc1ccc(Br)cc1/C(C)=N/NC1=NCCN1 do in these assays?
MBD2 DNA inh: 0; UHRF1 MBD2 ctr: 0; Neddyl block: inactive; UBC13 inh: 9

Results for COc1ccc(CN(C)C(=O)Cc2ccc(OC)c(S(=O)(=O)N3CCOCC3)c2)cc1OC ?
MBD2 DNA inh: -5; UHRF1 MBD2 ctr: 0; Neddyl block: inactive; UBC13 inh: 101*; Casp3 counter: -3; UBC13 conf: 109*

How did CCS(=O)(=O)N1Cc2ccccc2CC1C(=O)N(C)Cc1ccc(OC)cc1OC (centres undefined) do in these assays?
MBD2 DNA inh: 8; UHRF1 MBD2 ctr: 4; Neddyl block: inactive; UBC13 inh: -3

Results for c1ccc(-n2c(SCC3CCCCO3)nnc2-c2cccs2)cc1 (centres undefined) ?
MBD2 DNA inh: -3; UHRF1 MBD2 ctr: -1; Neddyl block: inactive; UBC13 inh: 5

How did CCN(CC)CCNc1ncnc2c1sc1nc(N3CCOCC3)c3c(c12)CCCC3 do in these assays?
MBD2 DNA inh: 7; UHRF1 MBD2 ctr: 15; Neddyl block: inactive; UBC13 inh: 69*; Casp3 counter: -2; UBC13 conf: 84*

What do the screens show for `Cc1oc(-c2ccccc2Cl)nc1CSCC(=O)NC1CCCC1`?
MBD2 DNA inh: -5; UHRF1 MBD2 ctr: 0; Neddyl block: inactive; UBC13 inh: 8

What do the screens show for `CN1CCN(Cc2nc3ccccc3c(=O)n2Cc2nc(-c3ccc([N+](=O)[O-])cc3)cs2)CC1`?
MBD2 DNA inh: 5; UHRF1 MBD2 ctr: 1; Neddyl block: inactive; UBC13 inh: 79*; Casp3 counter: 2; UBC13 conf: 57*

Results for Cc1ccc(C(=O)NC(C)c2ccc(-n3ccnc3)cc2)cc1S(=O)(=O)N1CCOCC1 (centres undefined) ?
MBD2 DNA inh: -5; UHRF1 MBD2 ctr: 1; Neddyl block: inactive; UBC13 inh: 73*; Casp3 counter: -1; UBC13 conf: 102*

How did Cc1ccc(S(=O)(=O)Nc2ccccc2C=Nc2cccc(C)c2C)cc1 do in these assays?
MBD2 DNA inh: -3; UHRF1 MBD2 ctr: -2; Neddyl block: inactive

How did O=C(O)c1cccc(S(=O)(=O)NNc2ccccc2C(F)(F)F)c1 do in these assays?
MBD2 DNA inh: -1; UHRF1 MBD2 ctr: -1; Neddyl block: inactive; UBC13 inh: -9

How did C/C(Cl)=C\Cn1c(O)c(N=NC(N)=S)c2ccccc21 do in these assays?
MBD2 DNA inh: -3; UHRF1 MBD2 ctr: 0; Neddyl block: inactive; UBC13 inh: 84*; Casp3 counter: -4; UBC13 conf: 102*

What do the screens show for `CCN(CC)CCC(c1ccc(N(C)C)cc1)c1c(OC)cc(OC)c2ccc(=O)oc12` (centres undefined)?
MBD2 DNA inh: 0; UHRF1 MBD2 ctr: 9; Neddyl block: inactive; UBC13 inh: 8

What do the screens show for `CN(c1ccccc1)c1ncnc2c1ncn2C`?
MBD2 DNA inh: 4; UHRF1 MBD2 ctr: -2; Neddyl block: inactive

What do the screens show for `COc1ccc(C2=NOC(C(=O)Nc3c(C)n(C)n(-c4ccccc4)c3=O)C2)cc1` (centres undefined)?
MBD2 DNA inh: 4; UHRF1 MBD2 ctr: 5; Neddyl block: inactive; UBC13 inh: -1

What do the screens show for `COc1ccc(-c2oc(=O)c3cc(OC)c(OC)cc3c2C#CC2(O)CCCCC2)cc1`?
MBD2 DNA inh: -2; UHRF1 MBD2 ctr: -2; Neddyl block: inactive; UBC13 inh: 47*; Casp3 counter: 4; UBC13 conf: 40

How did CCC(=O)N1c2ccc(C)cc2C2=NNC(=S)NC21O (centres undefined) do in these assays?
MBD2 DNA inh: 0; UHRF1 MBD2 ctr: -2; Neddyl block: inactive; UBC13 inh: 47*; Casp3 counter: 3; UBC13 conf: -13

What do the screens show for `Cc1c(CCOC(=O)CC23CC4CC(CC(C4)C2)C3)sc[n+]1CC(=O)c1ccc(Br)cc1`?
MBD2 DNA inh: 0; UHRF1 MBD2 ctr: -2; Neddyl block: inactive; UBC13 inh: 47*; Casp3 counter: 2; UBC13 conf: 69*

Results for C#CCOCCOCCOCCNc1nc(N2CCN(C(=O)[C@H]([C@@H](C)CC)n3cc([C@@H](N)Cc4ccc(O)cc4)nn3)CC2)nc(N2CCN(C(=O)[C@H](Cc3cc4ccccc4[nH]3)n3cc([C@@H](N)CC(C)C)nn3)CC2)n1 ?
Neddyl block: inactive; UBC13 inh: 87*; Casp3 counter: -4; UBC13 conf: 61*

What do the screens show for `COc1ccc(/C=N/Nc2nc(C)cc(-c3ccccc3)n2)c(OC)c1`?
MBD2 DNA inh: 0; UHRF1 MBD2 ctr: -3; Neddyl block: inactive; UBC13 inh: 2

What do the screens show for `Cn1c(SCC(=O)NCCc2ccccc2)ncc(C(=O)Nc2ccccc2)c1=O`?
MBD2 DNA inh: -1; UHRF1 MBD2 ctr: 2; Neddyl block: inactive; UBC13 inh: 46*; Casp3 counter: 94*; UBC13 conf: 40

Results for CCOc1ccccc1NC(=O)C(OC(=O)c1ccc(O)cc1)c1ccccc1 (centres undefined) ?
MBD2 DNA inh: 2; UHRF1 MBD2 ctr: 1; Neddyl block: inactive; UBC13 inh: 78*; Casp3 counter: -2; UBC13 conf: 89*

What do the screens show for `CCN(CC)C(=O)CC[C@H]1CC[C@]2(CCCN(S(C)(=O)=O)C2)O1`?
MBD2 DNA inh: -1; UHRF1 MBD2 ctr: -1

How did CCCNC(=O)CC(NS(=O)(=O)c1ccc(Cl)cc1)c1ccco1 (centres undefined) do in these assays?
MBD2 DNA inh: 3; UHRF1 MBD2 ctr: 4; Neddyl block: inactive; UBC13 inh: 2

How did CN1CCC(N(C)C(=O)c2cccc(S(=O)(=O)N3CCOCC3)c2)CC1 do in these assays?
MBD2 DNA inh: -6; UHRF1 MBD2 ctr: 1; Neddyl block: inactive; UBC13 inh: 3

Results for COc1cccc2sc(N(CCCN(C)C)C(=O)c3ccc(S(=O)(=O)N4CCc5ccccc5C4)cc3)nc12 ?
MBD2 DNA inh: 1; UHRF1 MBD2 ctr: 0; Neddyl block: inactive; UBC13 inh: 64*; Casp3 counter: -4; UBC13 conf: 99*

What do the screens show for `O=C1CSC(=S)N1N=Cc1ccc(OCc2ccccc2)cc1`?
MBD2 DNA inh: -4; UHRF1 MBD2 ctr: -4; Neddyl block: inactive
